Assay results: PubChem BioAssay AID525 (The Scripps Research Institute Molecular Screening Center, 2006)
Among all 65,000 compounds or so, about 360 (0.55%) were called active. The sample as a whole holds a higher share of actives than the screen did. Values without a mark were called inactive.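 The calls were made as follows: active = inhibition above the mean inhibition of all tested compounds plus 3 SD (cut at about 48% in these data); inactive = the rest.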

Molecular target: Steroidogenic factor 1 (Homo sapiens) (UniProt Q13285)
Experiment: inhibitors of human SF-1, primary screen, cell-based, CHO-K1, Gal4-SF-1 LBD, luciferase luminescence (AID 525);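 also: 0% = SF-1 transfected cells with DMSO and 100% = mock-transfected cells lacking SF-1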
Settings: CHO-K1 Gal4-SF-1 LBD luciferase reporter; at 10 µM; stronger effect = higher value

Sequence of Steroidogenic factor 1 (Homo sapiens) (Q13285 whole entry, looked up, the tested form may be a part): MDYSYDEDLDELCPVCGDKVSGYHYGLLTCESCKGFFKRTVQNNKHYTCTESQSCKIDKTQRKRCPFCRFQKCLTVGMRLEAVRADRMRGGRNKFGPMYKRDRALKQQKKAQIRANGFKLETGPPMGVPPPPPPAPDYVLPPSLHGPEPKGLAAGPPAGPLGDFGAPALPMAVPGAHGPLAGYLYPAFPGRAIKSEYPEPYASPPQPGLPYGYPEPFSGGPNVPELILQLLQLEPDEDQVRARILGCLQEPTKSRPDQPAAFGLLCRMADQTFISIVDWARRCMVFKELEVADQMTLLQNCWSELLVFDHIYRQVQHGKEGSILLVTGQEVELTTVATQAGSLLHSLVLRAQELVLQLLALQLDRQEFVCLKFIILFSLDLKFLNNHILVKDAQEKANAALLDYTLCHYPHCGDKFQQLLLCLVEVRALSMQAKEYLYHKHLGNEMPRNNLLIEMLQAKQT

Compound | inhibition
O=C(c1cccc(C(=O)N2CCc3ccccc32)n1)N1CCc2ccccc21 | 0.9%
COc1ccc(-n2ncc3c(N4CCc5ccccc54)ncnc32)cc1 | -59.8%
COc1ccc(NC(=O)Nc2cccc3cccnc23)cc1 | -65.5%
Cn1c(NC(=O)c2ccco2)c(-c2ccccc2Cl)c(=O)c2ccccc21 | -7.6%
CCC(=O)Nc1cccc(NC(=O)CSc2nnc(-c3ccc(NS(C)(=O)=O)cc3)n2C)c1 | -2.4%
C=C(C)CSc1nc(N)c2c3c(sc2n1)CCC3 | -51.4%
COC(=O)N1CN(C(=O)OC)CN(C(=O)OC)C1 | -1.7%
COC(=O)c1sc(NC(=O)c2csc3c2CCCC3)nc1C | -50.9%
Cc1ccc(-c2nnc(SC(C)C#N)n2N)cc1 (stereo not drawn) | -9.5%
COc1ccc(N2CC(C)Cn3c2nc2c3c(=O)n(Cc3ccccc3F)c(=O)n2C)c(OC)c1 (stereo not drawn) | -2.3%
CC[C@]1(O)CC2CN(CCc3c([nH]c4ccccc34)[C@@](C(=O)OC)(c3cc4c(cc3OC)N(C=O)[C@H]3[C@@](O)(C(=O)OC)[C@H](OC(C)=O)[C@]5(CC)C=CCN6CC[C@]43[C@@H]65)C2)C1 (stereo partly drawn) | 73.8% (active)
COc1cc(C2C3C(=O)N(c4ccccc4)C(=O)C3ON2c2ccccc2)ccc1O (stereo not drawn) | -51.7%
COCc1cc(C)nc(Nc2cc(C)ccc2C)c1C#N | 3.4%
CC(C)CNC(=O)c1cc(-c2ccc(Br)cc2)on1 | -52.5%
O=C(c1cccs1)N1CCN(C(=O)N2CCOCC2)CC1 | -0.9%
O=C(Nc1ccc(NC(=O)c2cccs2)cn1)c1ccco1 | -73.3%
COc1ccc(Nc2cc(C)nc(-n3nc(C)cc3C)n2)cc1 | 53.7% (active)

Compound | inhibition
CN(Cc1ccccc1)Cc1ccccc1F | 9.2%
O=C(Nn1cnc2ccccc2c1=O)c1ccc(F)cc1Cl | -64.7%
CC(C)COC(=O)c1ccc(NC(=O)C2C3C=CC(C3)C2C(=O)O)cc1 (stereo not drawn) | -63.7%
CCn1c(CNc2ccc(OC)cc2)nnc1SCC(=O)c1ccc(OC)cc1 | 9.6%
COc1cc(Cl)c(C)cc1NC(=O)CSc1nnc(-c2cccnc2)n1Cc1ccco1 | -10.6%
O=C(Cn1cnc2c(cnn2-c2ccccc2)c1=O)NCc1ccccc1 | -70.3%
c1cc(-n2cnnn2)ccc1NC1=NCCC1 | 9.1%
O=C(Cn1cc2c(n1)CCCCC2)NCCN1CCOCC1 | 8.1%
O=C(CCS(=O)(=O)c1ccccc1)Nc1nc2c(s1)CCCC2 | -3.7%
O=C(Nc1ccc(Cl)cn1)c1cnn2cccnc12 | -63.8%
CN(C)c1ccc(CNC23CN4CN(CN(C4)C2)C3)cc1 | 14.1%
COc1ccc(C)c2sc(=NC(=O)c3ccc(C#N)cc3)n(C)c12 | -42.4%
CCc1nnc(NC(=O)c2cccs2)s1 | -50%
NC(=O)CCCC1=NS(=O)(=O)c2ccccc2N1 | 10.1%
CCC(=O)N1CCN=C1SCc1ccc(F)cc1 | -14.3%
O=C(Nc1ccccc1C(F)(F)F)c1cc(-c2ccc(O)cc2)on1 | -64.4%
